The text below walks through data of PubChem BioAssay AID1851 (National Center for Advancing Translational Sciences (NCATS), 2009).

SMILES strings stand for the structures. Among all 16,000 compounds or so, about 4,000 (25%) were called active. About 26% were inconclusive and are not listed. Only a sample is shown. Unmarked numbers belong to inactive results. Calls follow the shape of the dose curve; as a rule, active = well fitted curve in the direction sought with a large enough effect; inconclusive = small, poorly fitted or top-dose-only effect, or effect the other way; inactive = no such curve, though single readings can be large or run the other way.
% is scaled to controls: 0 for no effect and ±100 for the full control effect.

In this assay the target is Cytochrome P450 2C9 (Homo sapiens) (UniProt P11712). The assay can be described thus: Cytochrome panel assay with activity outcomes. To be noted: recombinant CYP, pro-luciferin dealkylation, luminescence, p450-cyp2c9; series mostly up to 57.1 µM.
Cytochrome P450 2C9 (Homo sapiens), sequence (P11712 whole entry, looked up): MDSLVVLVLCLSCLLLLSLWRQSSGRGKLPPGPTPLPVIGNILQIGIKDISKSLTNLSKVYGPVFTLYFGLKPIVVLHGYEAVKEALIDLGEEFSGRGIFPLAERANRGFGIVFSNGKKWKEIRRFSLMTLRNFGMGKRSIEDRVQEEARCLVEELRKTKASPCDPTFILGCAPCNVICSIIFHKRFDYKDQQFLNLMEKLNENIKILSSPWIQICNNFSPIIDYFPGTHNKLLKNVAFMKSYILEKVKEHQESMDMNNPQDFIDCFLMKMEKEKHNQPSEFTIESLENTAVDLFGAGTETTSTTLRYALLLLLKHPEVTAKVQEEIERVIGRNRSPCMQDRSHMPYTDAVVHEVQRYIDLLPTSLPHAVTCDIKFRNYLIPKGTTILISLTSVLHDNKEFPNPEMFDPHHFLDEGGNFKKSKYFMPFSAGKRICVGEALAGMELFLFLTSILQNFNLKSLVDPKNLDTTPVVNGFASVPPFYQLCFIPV
Turning to `CCO/C([O-])=N/c1c[n+](N2CCOCC2)no1`, the activity, negative = inhibition is 4.62% [at 25.6 µM]. On to `CO[C@H]1COC(=O)[C@H](C)NC(=O)C/C=C\[C@@H](C)[C@@H](NS(=O)(=O)c2ccc(C)cc2)COC(=O)[C@H](OCc2ccccc2)/C=C\[C@@H]1C`, for which the activity, negative = inhibition is -22.3% [at 11.4 µM]. On the same count and under the same terms, with `Nc1[nH]c(=O)nc2c1ncn2[C@H]1O[C@@H](CO)[C@@H](O)[C@@H]1O` the figure was -0.314% [at 11.4 µM]. Consider `COC(=O)c1ccc(NC(=O)Cn2nc(-c3ccncc3)nc2SCC(=O)Nc2nccs2)cc1`, for which the AC50 is 0.224 µM (active). Still for that read-out and setting: for `COc1ccc(/C=N/n2c(-c3cccs3)n[nH]c2=S)cc1` the value was 2.24 µM (active); for `O=C1CC(=Nc2ccccc2)NN1c1ccccc1`, 2.82 µM (active). Turning to `CC(C)OC(=O)c1cccc(C(=O)Oc2ccc(Br)cc2)n1`, the AC50 result was “inactive”. The same measure, in the same setting: for `O=c1c(-c2cccs2)nc2cncnc2n1-c1ccccc1` the value was 10 µM (active). In the case of `C=CC[C@@H]1C=C[C@H](O/N=C(\C)CCN2CCCCc3nc(C)c(C)cc32)[C@H](CO)O1`, the activity, negative = inhibition is 0.735% [at 11.4 µM]. As for `Cc1ccc(C)c(NC(=O)NCc2ccc(Cl)cc2)c1`, the activity, negative = inhibition was -2.65% [at 11.4 µM]. The same measure, in the same setting: with `CS(=O)(=O)Nc1cccc(-c2nc(Nc3ccc(F)cc3)c3ccccc3n2)c1` the figure was -24.2% [at 2.29 µM]. Take `CN(C)CCn1c(CO)nc2c1c(=O)n(C)c(=O)n2C`: the activity, negative = inhibition is 0.0092% [at 11.4 µM].

For `CCc1c2c(nc3cccc(SC)c13)COC2`, the AC50 result is “inactive”. On to `COc1ccccc1CN1CC[C@@]2(CCCN(C(=O)c3ccco3)C2)C1`, for which the AC50 result was “inactive”. The same measure, in the same setting: with `CCC(=O)NNC(=O)CCC(=O)Nc1ccccc1` the entry was “inactive”. The same measure, in the same setting: for `CCNc1ncc2nc(C)c(=O)n(C[C@H]3CCCO3)c2n1` the value was “inactive”.

Consider `Fc1cccc(/C=N\N=C/c2cccc(F)c2)c1`, for which the AC50 entry is “inactive”. In the case of `Cc1ccc(Sc2nc(-c3ccccc3)ccc2C#N)cc1`, the AC50 is 7.94 µM (active). Still for that read-out and setting: with `COc1ccc(/C(O)=C2/C(=O)C(=O)N(CCN3CCOCC3)C2c2ccc(C)cc2)cc1` (stereo not given) the entry was “inactive”. `Cc1nc(S(=O)(=O)N2CCOCC2)c(C#N)c(C)c1Cl`: the AC50 entry is “inactive”. Same read-out and setting: with `O=C(OC(C(=O)NC1CCCC1)c1ccncc1)C1=Cc2ccccc2OC1` (stereo not given) the figure was 2.82 µM (active). Still for that read-out and setting: with `CCNCCCNCCCNCCCNCC` the entry was “inactive”.

`C[C@@H]1C[C@H](OC(=O)[C@@H](O)c2ccccc2)CC(C)(C)N1C`: the AC50 entry was “inactive”. For `C1CCC(N=C(NC23CC4CC(CC(C4)C2)C3)N2CCOCC2)CC1`, the AC50 result is “inactive”. On to `Cc1cc2c(c(=O)o1)[C@@H](O)[C@H]1O[C@@H]1C2=O`, for which the activity, negative = inhibition was -1.55% [at 11.4 µM].

Usually AC50 stands for the concentration at which the activity in the assay is half-maximal.
